Measured values taken from PubChem BioAssay AID1159580 (chemical genetic matrix, 2015).
“And” between values parts separate entries of the source, which are not always exact repeats. Equal values may be shown once. Screen size: about 5,500 compounds; about 2,000 (36%) were called active. Another 18% or so got no clear call; they are omitted. Cut-off read from the data, not from the text of the source: active = normalized growth mostly below about 0.91 (no sharp cut-off); inconclusive = no clear call, values can overlap the other calls; inactive = mostly above about 0.92. The list shows a part of the results. Where a structure was tested more than once in an assay, its records may differ in their call.

Experiment: chemical genetic growth profiling, strain panel (AID 1159580);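 note: tested at 20 µM; growth read once vehicle control cultures reached saturation at 30 °C; 1 = growth at the plate median or of vehicle wells; lower values mean less growth of the strain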
Conditions: growth OD

## CN(C)CCCN1c2ccccc2Sc2ccc(C(F)(F)F)cc21
S. cerevisiae deletion strains, locus YJR066W, strain TOR1, stronger effect = lower value
  normalized growth: 0.981 (inactive)
S. cerevisiae deletion strains, locus YJR075W, strain HOC1, stronger effect = lower value
  normalized growth: 1.01 (inactive)
S. cerevisiae deletion strains, locus YKL009W, strain mrt4, stronger effect = lower value
  normalized growth: 0.944 (inactive)
S. cerevisiae deletion strains, locus YKL068W, stronger effect = lower value
  normalized growth: 0.991 (inactive)
S. cerevisiae deletion strains, locus YKL085W, strain MDH1 (second series), stronger effect = lower value
  normalized growth: 0.994 (inactive)
S. cerevisiae deletion strains, locus YKL085W, strain MDH1, stronger effect = lower value
  normalized growth: 0.994 (inactive)
S. cerevisiae deletion strains, locus YKL160W, strain elf1, stronger effect = lower value
  normalized growth: 0.997 (inactive)
S. cerevisiae deletion strains, locus YKL190W, strain CNB1, stronger effect = lower value
  normalized growth: 0.995 (inactive)
S. cerevisiae deletion strains, locus YKR001C, strain vps1, stronger effect = lower value
  normalized growth: 0.978 (inactive)
S. cerevisiae deletion strains, locus YKR026C, strain gcn3, stronger effect = lower value
  normalized growth: 1.02 (inactive)
S. cerevisiae deletion strains, locus YKR091W, strain srl3, stronger effect = lower value
  normalized growth: 1.02 (inactive)
S. cerevisiae deletion strains, locus YLL001W, strain dnm1, stronger effect = lower value
  normalized growth: 1 (inactive)
S. cerevisiae deletion strains, locus YLL026W, stronger effect = lower value
  normalized growth: 1 (inactive)
S. cerevisiae deletion strains, locus YLL041C, strain sdh2, stronger effect = lower value
  normalized growth: 1.01 (inactive)
S. cerevisiae deletion strains, locus YLR027C, strain aat2, stronger effect = lower value
  normalized growth: 0.992 (inactive)
S. cerevisiae deletion strains, locus YLR039C, strain RIC1, stronger effect = lower value
  normalized growth: 0.901 (inactive)
S. cerevisiae deletion strains, locus YLR058C, strain SHM2, stronger effect = lower value
  normalized growth: 0.977 (inactive)
S. cerevisiae deletion strains, locus YLR102C, strain apc9, stronger effect = lower value
  normalized growth: 0.979 (inactive)
S. cerevisiae deletion strains, locus YLR113W, strain HOG1, stronger effect = lower value
  normalized growth: 0.979 (inactive)
S. cerevisiae deletion strains, locus YLR221C, strain rsa3, stronger effect = lower value
  normalized growth: 0.977 (inactive)
S. cerevisiae deletion strains, locus YLR258W, strain gsy2, stronger effect = lower value
  normalized growth: 0.989 (inactive)
S. cerevisiae deletion strains, locus YLR262C, strain YPT6 (second series), stronger effect = lower value
  normalized growth: 1.16 [resistant] (active)
S. cerevisiae deletion strains, locus YLR262C, strain YPT6, stronger effect = lower value
  normalized growth: 0.87 (inactive)
S. cerevisiae deletion strains, locus YLR268W, strain sec22, stronger effect = lower value
  normalized growth: 1.05 (inactive)
S. cerevisiae deletion strains, locus YLR320W, strain mms22, stronger effect = lower value
  normalized growth: 1.06 (inactive)
S. cerevisiae deletion strains, locus YLR330W, strain CHS5, stronger effect = lower value
  normalized growth: 0.989 (inactive)
S. cerevisiae deletion strains, locus YLR342W, strain FKS1 (second series), stronger effect = lower value
  normalized growth: 1 (inactive)
S. cerevisiae deletion strains, locus YLR342W, strain FKS1, stronger effect = lower value
  normalized growth: 1.02 (inactive)
S. cerevisiae deletion strains, locus YLR357W, strain rsc2, stronger effect = lower value
  normalized growth: 1.02 (inactive)
S. cerevisiae deletion strains, locus YLR370C, strain arc18, stronger effect = lower value
  normalized growth: 1 (inactive)
S. cerevisiae deletion strains, locus YLR371W, strain rom2, stronger effect = lower value
  normalized growth: 0.955 (inactive)
S. cerevisiae deletion strains, locus YLR384C, strain iki3, stronger effect = lower value
  normalized growth: 1.01 (inactive)
S. cerevisiae deletion strains, locus YLR418C, strain cdc73, stronger effect = lower value
  normalized growth: 0.958 (inactive)
S. cerevisiae deletion strains, locus YML016C, strain PPZ1, stronger effect = lower value
  normalized growth: 0.994 (inactive)
S. cerevisiae deletion strains, locus YML032C, strain rad52, stronger effect = lower value
  normalized growth: 0.989 (inactive)
S. cerevisiae deletion strains, locus YML120C, strain ndi1, stronger effect = lower value
  normalized growth: 0.97 (inactive)
S. cerevisiae deletion strains, locus YML124C, strain tub3, stronger effect = lower value
  normalized growth: 0.976 (inactive)
S. cerevisiae deletion strains, locus YMR058W, strain fet3, stronger effect = lower value
  normalized growth: 0.999 (inactive)
S. cerevisiae deletion strains, locus YMR078C, strain ctf18, stronger effect = lower value
  normalized growth: 0.961 (inactive)
S. cerevisiae deletion strains, locus YMR125W, strain sto1, stronger effect = lower value
  normalized growth: 0.992 (inactive)
S. cerevisiae deletion strains, locus YMR129W, stronger effect = lower value
  normalized growth: 1.02 (inactive)
S. cerevisiae deletion strains, locus YMR205C, strain PFK2, stronger effect = lower value
  normalized growth: 1.01 (inactive)
S. cerevisiae deletion strains, locus YMR223W, strain ubp8, stronger effect = lower value
  normalized growth: 0.969 (inactive)
S. cerevisiae deletion strains, locus YMR263W, strain SAP30, stronger effect = lower value
  normalized growth: 0.988 (inactive) and 0.998 (inactive)
S. cerevisiae deletion strains, locus YMR307W, strain GAS1, stronger effect = lower value
  normalized growth: 1.05 (inactive) and 1.01 (inactive)
S. cerevisiae deletion strains, locus YNL067W, strain RPL9B, stronger effect = lower value
  normalized growth: 1.01 (inactive)
S. cerevisiae deletion strains, locus YNL071W, strain lat1, stronger effect = lower value
  normalized growth: 1.01 (inactive)
S. cerevisiae deletion strains, locus YNL128W, strain TEP1, stronger effect = lower value
  normalized growth: 0.968 (inactive) and 1.11 [resistant] (active)
S. cerevisiae deletion strains, locus YNL153C, strain GIM3, stronger effect = lower value
  normalized growth: 1.01 (inactive)
S. cerevisiae deletion strains, locus YNL175C, strain NOP13, stronger effect = lower value
  normalized growth: 1.01 (inactive)
S. cerevisiae deletion strains, locus YNL183C, strain NPR1, stronger effect = lower value
  normalized growth: 0.962 (inactive)
S. cerevisiae deletion strains, locus YNL197C, strain WHI3, stronger effect = lower value
  normalized growth: 1.03 (inactive)
S. cerevisiae deletion strains, locus YNL209W, strain ssb2, stronger effect = lower value
  normalized growth: 0.986 (inactive)
S. cerevisiae deletion strains, locus YNL224C, strain SQS1, stronger effect = lower value
  normalized growth: 1.03 (inactive)
S. cerevisiae deletion strains, locus YNL233W, strain BNI4, stronger effect = lower value
  normalized growth: 1.02 (inactive)
S. cerevisiae deletion strains, locus YNL248C, strain rpa49, stronger effect = lower value
  normalized growth: 0.953 (inactive)
S. cerevisiae deletion strains, locus YNL250W, strain rad50, stronger effect = lower value
  normalized growth: 0.963 (inactive)
S. cerevisiae deletion strains, locus YNL271C, strain bni1, stronger effect = lower value
  normalized growth: 0.982 (inactive)
S. cerevisiae deletion strains, locus YNL298W, strain CLA4, stronger effect = lower value
  normalized growth: 0.954 (inactive)
S. cerevisiae deletion strains, locus YNL307C, strain MCK1, stronger effect = lower value
  normalized growth: 0.987 (inactive)
S. cerevisiae deletion strains, locus YNL322C, strain KRE1 (second series), stronger effect = lower value
  normalized growth: 1.03 (inactive)
S. cerevisiae deletion strains, locus YNL322C, strain KRE1, stronger effect = lower value
  normalized growth: 0.993 (inactive) and 0.907 (inactive)
S. cerevisiae deletion strains, locus YNR049C, strain mso1, stronger effect = lower value
  normalized growth: 1.02 (inactive)
S. cerevisiae deletion strains, locus YNR052C, strain pop2, stronger effect = lower value
  normalized growth: 0.962 (inactive)
S. cerevisiae deletion strains, locus YOL006C, strain TOP1, stronger effect = lower value
  normalized growth: 0.611 (inactive)
S. cerevisiae deletion strains, locus YOL012C, strain htz1
  normalized growth: 1.01 (inactive)
S. cerevisiae deletion strains, locus YOL147C, strain pex11, stronger effect = lower value
  normalized growth: 0.991 (inactive)
S. cerevisiae deletion strains, locus YOR001W, strain rrp6, stronger effect = lower value
  normalized growth: 0.938 (inactive)
S. cerevisiae deletion strains, locus YOR061W, strain CKA2, stronger effect = lower value
  normalized growth: 0.967 (inactive)
S. cerevisiae deletion strains, locus YOR069W, strain VPS5, stronger effect = lower value
  normalized growth: 0.987 (inactive)
S. cerevisiae deletion strains, locus YOR070C, strain gyp1, stronger effect = lower value
  normalized growth: 1.01 (inactive)
S. cerevisiae deletion strains, locus YOR080W, strain dia2, stronger effect = lower value
  normalized growth: 1.03 (inactive)
S. cerevisiae deletion strains, locus YOR083W, strain WHI5 (second series), stronger effect = lower value
  normalized growth: 0.946 (inactive)
S. cerevisiae deletion strains, locus YOR083W, strain WHI5, stronger effect = lower value
  normalized growth: 0.954 (inactive)
S. cerevisiae deletion strains, locus YOR106W, strain vam3, stronger effect = lower value
  normalized growth: 0.561 (active)
S. cerevisiae deletion strains, locus YOR136W, strain idh2, stronger effect = lower value
  normalized growth: 0.972 (inactive)
S. cerevisiae deletion strains, locus YOR144C, strain elg1, stronger effect = lower value
  normalized growth: 0.974 (inactive)
S. cerevisiae deletion strains, locus YOR184W, strain ser1, stronger effect = lower value
  normalized growth: 0.96 (inactive)
S. cerevisiae deletion strains, locus YOR231W, strain MKK1, stronger effect = lower value
  normalized growth: 0.978 (inactive)
S. cerevisiae deletion strains, locus YOR265W, strain rbl2, stronger effect = lower value
  normalized growth: 1.01 (inactive)
S. cerevisiae deletion strains, locus YOR270C, strain vph1, stronger effect = lower value
  normalized growth: 0.737 (active)
S. cerevisiae deletion strains, locus YOR290C, strain snf2, stronger effect = lower value
  normalized growth: 0.989 (inactive)
S. cerevisiae deletion strains, locus YOR316C, strain cot1, stronger effect = lower value
  normalized growth: 0.965 (inactive)
S. cerevisiae deletion strains, locus YPL051W, strain arl3, stronger effect = lower value
  normalized growth: 0.966 (inactive)
S. cerevisiae deletion strains, locus YPL055C, strain LGE1, stronger effect = lower value
  normalized growth: 0.968 (inactive) and 0.953 (inactive)
S. cerevisiae deletion strains, locus YPL078C, strain atp4, stronger effect = lower value
  normalized growth: 0.992 (inactive)
S. cerevisiae deletion strains, locus YPL106C, strain sse1, stronger effect = lower value
  normalized growth: 0.911 (inactive)
S. cerevisiae deletion strains, locus YPL240C, strain hsp82, stronger effect = lower value
  normalized growth: 1.03 (inactive)
S. cerevisiae deletion strains, locus YPL241C, strain CIN2, stronger effect = lower value
  normalized growth: 0.996 (inactive) and 0.976 (inactive)
S. cerevisiae deletion strains, locus YPL256C, strain CLN2, stronger effect = lower value
  normalized growth: 0.988 (inactive)
S. cerevisiae deletion strains, locus YPR119W, strain clb2, stronger effect = lower value
  normalized growth: 0.982 (inactive)
S. cerevisiae deletion strains, locus YPR141C, strain kar3, stronger effect = lower value
  normalized growth: 0.926 (inactive)
S. cerevisiae deletion strains, locus YPR163C, strain tif3, stronger effect = lower value
  normalized growth: 0.979 (inactive)
S. cerevisiae deletion strains, locus YPR167C, strain met16, stronger effect = lower value
  normalized growth: 0.981 (inactive)
S. cerevisiae deletion strains, strain wtn01, stronger effect = lower value
  normalized growth: 0.981 (inactive)
S. cerevisiae strains, strain wild type, stronger effect = lower value
  normalized growth: 0.979 (inactive)
